Source: PubChem BioAssay
The list is not random: actives were taken first. Their share in the collection is about 18%.
PLK1 PBD block – PLK1 (human) polo-box domain binding inhibition. Plk1 PBD binding of FITC phosphopeptide, fluorescence polarization. P53350. Potency, µM, inactives show max response, negative = inhibition, usual class: inhibitors. AID 720504. hit rate 2.8% among 360,000; note: series mostly up to about 57 µM; nearly all actives have a fitted effect of over 65% in size
TDP1 inh – blocks human tyrosyl-DNA phosphodiesterase 1; Q9NUW8; recombinant TDP1, AlphaScreen DNA substrate cleavage; Potency, µM (highest dose often 130 µM), for the others: at the highest dose activity change, negative = inhibition, hits mostly inhibitors; hit rate 0.28% among 350,000; AID 485290; note: nearly all actives have a fitted effect of over 40% in size
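AlphaScreen read-out: signal falls as enzyme removes the 3' tyrosine-FITC from a 5'-biotinylated DNA oligo (15 nM, 5 min, RT). Enzyme was E. coli-made recombinant Tdp1 at 1 nM, exposed to compound for 15 min beforehand; beads 10 ug/ml, 10 min.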
DT40 TDP1 CPT – growth inhibition of DT40 Tdp1-/-;hTDP1 cells with camptothecin (screen for TDP1 inhibitors) | chicken DT40 Tdp1-/-;hTDP1 cells + 20 nM CPT, ATP luminescence, 48 h | Potency, µM (titrated, usually from 46.2 µM), for the others: at the top dose activity change, negative = growth inhibition, usual class: inhibitors | hit rate 12% among 420,000; note: nearly all actives have a fitted effect of over 55% in size
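Cell growth measured by CellTiter-Glo luminescence after a minimum 48 h, 37 C compound exposure with 20 nM CPT in Tdp1-knockout DT40 cells stably expressing hTDP1, seeded 400/well; qHTS titration format.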
TDP1 cell noCPT – qHTS for Inhibitors of human tyrosyl-DNA phosphodiesterase 1 (TDP1): qHTS in cells in absence of CPT; DT40 Tdp1-/- hTDP1 cells, no CPT, ATP luminescence, 48 h; Potency, µM (doses to about 46.2 µM), inactives show top-dose activity change, negative = growth inhibition, actives largely listed as inhibitors; hit rate 15% among 420,000; note: nearly all actives have a fitted effect of over 55% in size
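Cells were dispensed at 400 per well, compounds added by pin tool, plates incubated ≥48 hr at 37 °C, then CellTiter-Glo added for 30 min at room temperature before luminescence reading. Line: DT40 Tdp1-/- complemented with hTDP1; camptothecin omitted.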
GCN5L2 inh – GCN5L2 (KAT2A) acetyltransferase inhibition; Q92830; GCN5L2 HAT assay, ThioGlo1 CoA-SH fluorescence; Potency, µM (top dose mostly 58.9 µM), for inactives: at the top dose activity change, negative = inhibition, usual class: inhibitors; hit rate 0.21% among 390,000
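qHTS, 1536-well. 20nM enzyme, pH 7.5 HEPES/EDTA/Tween-20 buffer; 15 min compound preinc., RT. Start: 75uM H3(1-25), 70uM AcCoA, 50uM ThioGlo1. Read Ex340/Em540 at t=0 (autofluorescence flag) and t=20 min.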
VDR inhibitor – blocks the human vitamin D receptor. Potency, µM, for the others: max response, negative = inhibition, most hits filed as inhibitors. hit rate 0.93% among 400,000. VDR-SRC2-3 peptide fluorescence polarization, 2 h
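Signal is fluorescence polarization, reporting how far test compounds block the interaction of VDR with the SRC2-3 coregulator peptide after a 2 h room-temperature incubation.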
* = called active by the depositor; [ ] = another dose, or the depositor's remark. Calls come from the whole dose curve; as a rule, active = well fitted curve in the direction sought with a large enough effect; inconclusive = small, poorly fitted or top-dose-only effect, or another doubt; inactive = no such curve, though single readings can be large; an effect the other way counts as inactive or inconclusive. % is set by controls: 0 for no effect and ±100 for the full control effect; potency is the fitted concentration of half-maximal effect.

What do the screens show for `COc1cccc(C2=C(C(C)=O)Sc3nncn3N2C(C)=O)c1`?
TDP1 inh: 5%; DT40 TDP1 CPT: inconclusive; TDP1 cell noCPT: 23µM*; GCN5L2 inh: -2%; VDR inhibitor: 0%

How did COc1ccc(C)cc1CN(C)c1ccc(S(=O)(=O)N2CCN(C)CC2)cn1 do in these assays?
PLK1 PBD block: 0%; TDP1 inh: 1%; DT40 TDP1 CPT: inconclusive; TDP1 cell noCPT: inconclusive; GCN5L2 inh: -12%; VDR inhibitor: -17%

Results for CN(c1cccc(NC(=O)CN(c2ccc(C34CC5CC(CC(C5)C3)C4)cc2)S(C)(=O)=O)c1)S(C)(=O)=O ?
PLK1 PBD block: -6%; TDP1 inh: 6%; DT40 TDP1 CPT: 18µM*; TDP1 cell noCPT: 21µM*; GCN5L2 inh: 11%; VDR inhibitor: -11%

How did Cc1ccc(NC(=O)c2nc[nH]c2C(=O)NCCCCCNC(=O)OC(C)(C)C)cc1 do in these assays?
PLK1 PBD block: 5%; TDP1 inh: 1%; DT40 TDP1 CPT: inconclusive; TDP1 cell noCPT: 16µM*; GCN5L2 inh: -17%; VDR inhibitor: 7%

Results for CCCCOc1ccc(C(=O)N/N=C/c2ccc(OCCN3CCCCC3)c(OC)c2)cc1 ?
PLK1 PBD block: -9%; TDP1 inh: 1%; DT40 TDP1 CPT: 21µM*; TDP1 cell noCPT: inconclusive; GCN5L2 inh: -9%; VDR inhibitor: -9%

What do the screens show for `c1ccc(CCN(Cc2ccccc2)Cc2nc(C3CC3)no2)cc1`?
PLK1 PBD block: -6%; TDP1 inh: 1%; DT40 TDP1 CPT: -4%; TDP1 cell noCPT: 11%; GCN5L2 inh: -15%; VDR inhibitor: inconclusive

What do the screens show for `CCN(CC)CCNC(=O)c1cc(Nc2ccc(OC)c(OC)c2)nc2ccccc12`?
PLK1 PBD block: -7%; DT40 TDP1 CPT: -25%; TDP1 cell noCPT: 11%; GCN5L2 inh: -30%; VDR inhibitor: 11%

How did O=c1c(-c2cccs2)nc2cnc(N3CCNCC3)nc2n1C1CC1 do in these assays?
DT40 TDP1 CPT: inconclusive; TDP1 cell noCPT: 21µM*; GCN5L2 inh: inconclusive; VDR inhibitor: -9%

What do the screens show for `CC(=O)N1CCN(C(=O)c2sc3ncnc(NCC4CCCO4)c3c2C)CC1` (configuration not stated)?
DT40 TDP1 CPT: -14%; TDP1 cell noCPT: -11%

Results for O=C(c1ccoc1)N1CCN(c2cc(-c3ccccc3)nc3cc(-c4ccc(Br)cc4)nn23)CC1 ?
PLK1 PBD block: -23%; DT40 TDP1 CPT: 12µM*; TDP1 cell noCPT: 5.8µM*

What do the screens show for `COc1ccc(C(C)(O)c2nc(-c3cnc4ccccc4c3)cs2)cc1` (configuration not stated)?
PLK1 PBD block: -4%; DT40 TDP1 CPT: inconclusive; TDP1 cell noCPT: inconclusive

How did O=C(Nc1ccc(Cl)cc1)Nc1cnccn1 do in these assays?
PLK1 PBD block: 30µM*; TDP1 inh: -4%; DT40 TDP1 CPT: inconclusive; TDP1 cell noCPT: inconclusive; GCN5L2 inh: -13%; VDR inhibitor: 4%

What do the screens show for `CC(=O)Nc1c(C)nn(-c2ccccc2)c1N1CCC(C(=O)Nc2cccc(C(F)(F)F)c2)CC1`?
TDP1 inh: 5%; DT40 TDP1 CPT: inconclusive; TDP1 cell noCPT: inconclusive; GCN5L2 inh: -28%; VDR inhibitor: 18%

How did N/C(=N\N=C\c1ccc(Cl)cc1)N/N=C/c1ccc(Cl)cc1 do in these assays?
DT40 TDP1 CPT: inconclusive; TDP1 cell noCPT: -21%; GCN5L2 inh: -10%; VDR inhibitor: inconclusive

What do the screens show for `O=C(NC(=S)Nc1ccccc1Br)c1ccc2c(c1)OCO2`?
PLK1 PBD block: -6%; TDP1 inh: 3%; DT40 TDP1 CPT: 19%; TDP1 cell noCPT: 3%; GCN5L2 inh: -2%; VDR inhibitor: -15%
